Measurements taken from the supplement of paper PMC4466140.

target: AgAbp1; experiment: SPOT peptide array binding signal intensity (averaged, normalized) (arbitrary units (background-subtracted, floor 0; scale differs between SH3 domains)); higher = stronger binding of the SH3 domain to the peptide
Method in brief: (§1)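 Binding signal refers to normalized, background-subtracted spot intensity averaged over replicates, expressed in arbitrary units that differ between domains. GST-fused SH3 domains from four yeast species were incubated at 10 μg/ml overnight at 4°C on cellulose membranes of synthetic 15-mer peptides with cysteines replaced by serines. Bound protein was detected with anti-GST antibody, an HRP anti-mouse secondary and luminol, and quantified with Genespotter.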

Binder | SPOT peptide array binding signal intensity
DGNEEKPLLPTRPNK | ≤ 0

target: AgBbc1; experiment: as above
Method in brief: as §1

Binder | SPOT peptide array binding signal intensity
DGNEEKPLLPTRPNK | 977

target: AgBem1-D1; experiment: as above
Method in brief: as §1

Binder | SPOT peptide array binding signal intensity
DGNEEKPLLPTRPNK | ≤ 0

target: AgBzz1-D1; experiment: as above
Method in brief: as §1

Binder | SPOT peptide array binding signal intensity
DGNEEKPLLPTRPNK | 9.5

target: AgBzz1-D2; experiment: as above
Method in brief: as §1

Binder | SPOT peptide array binding signal intensity
DGNEEKPLLPTRPNK | 17.5

target: AgCyk3; experiment: as above
Method in brief: as §1

Binder | SPOT peptide array binding signal intensity
DGNEEKPLLPTRPNK | ≤ 0

target: AgFus1; experiment: as above
Method in brief: as §1

Binder | SPOT peptide array binding signal intensity
DGNEEKPLLPTRPNK | ≤ 0

target: AgHof1; experiment: as above
Method in brief: as §1

Binder | SPOT peptide array binding signal intensity
DGNEEKPLLPTRPNK | 23.8

target: AgHse1; experiment: as above
Method in brief: as §1

Binder | SPOT peptide array binding signal intensity
DGNEEKPLLPTRPNK | ≤ 0

target: AgLsb1; experiment: as above
Method in brief: as §1

Binder | SPOT peptide array binding signal intensity
DGNEEKPLLPTRPNK | 47.2

target: AgLsb4; experiment: as above
Method in brief: as §1

Binder | SPOT peptide array binding signal intensity
DGNEEKPLLPTRPNK | 1730

target: AgMyo5; experiment: as above
Method in brief: as §1

Binder | SPOT peptide array binding signal intensity
DGNEEKPLLPTRPNK | 0.25

target: AgNbp2; experiment: as above
Method in brief: as §1

Binder | SPOT peptide array binding signal intensity
DGNEEKPLLPTRPNK | ≤ 0

target: AgRvs167; experiment: as above
Method in brief: as §1

Binder | SPOT peptide array binding signal intensity
DGNEEKPLLPTRPNK | 43.8

target: AgSho1; experiment: as above
Method in brief: as §1

Binder | SPOT peptide array binding signal intensity
DGNEEKPLLPTRPNK | ≤ 0

target: AgSla1-D1-D2; experiment: as above
Method in brief: as §1

Binder | SPOT peptide array binding signal intensity
DGNEEKPLLPTRPNK | ≤ 0

target: AgSla1-D3; experiment: as above
Method in brief: as §1

Binder | SPOT peptide array binding signal intensity
DGNEEKPLLPTRPNK | ≤ 0

target: CaAbp1-D1; experiment: as above
Method in brief: as §1

Binder | SPOT peptide array binding signal intensity
DGNEEKPLLPTRPNK | ≤ 0

target: CaAbp1-D2; experiment: as above
Method in brief: as §1

Binder | SPOT peptide array binding signal intensity
DGNEEKPLLPTRPNK | ≤ 0

target: CaBbc1; experiment: as above
Method in brief: as §1

Binder | SPOT peptide array binding signal intensity
DGNEEKPLLPTRPNK | 844

target: CaBem1-D1; experiment: as above
Method in brief: as §1

Binder | SPOT peptide array binding signal intensity
DGNEEKPLLPTRPNK | ≤ 0

target: CaBzz1-D1; experiment: as above
Method in brief: as §1

Binder | SPOT peptide array binding signal intensity
DGNEEKPLLPTRPNK | 18

target: CaBzz1-D2; experiment: as above
Method in brief: as §1

Binder | SPOT peptide array binding signal intensity
DGNEEKPLLPTRPNK | 1.75

target: CaCyk3; experiment: as above
Method in brief: as §1

Binder | SPOT peptide array binding signal intensity
DGNEEKPLLPTRPNK | 7

target: CaFus1; experiment: as above
Method in brief: as §1

Binder | SPOT peptide array binding signal intensity
DGNEEKPLLPTRPNK | ≤ 0

target: CaHof1; experiment: as above
Method in brief: as §1

Binder | SPOT peptide array binding signal intensity
DGNEEKPLLPTRPNK | 0.5

target: CaHse1; experiment: as above
Method in brief: as §1

Binder | SPOT peptide array binding signal intensity
DGNEEKPLLPTRPNK | 6.38

target: CaLsb1; experiment: as above
Method in brief: as §1

Binder | SPOT peptide array binding signal intensity
DGNEEKPLLPTRPNK | ≤ 0

target: CaLsb4; experiment: as above
Method in brief: as §1

Binder | SPOT peptide array binding signal intensity
DGNEEKPLLPTRPNK | 3160

target: CaMyo5; experiment: as above
Method in brief: as §1

Binder | SPOT peptide array binding signal intensity
DGNEEKPLLPTRPNK | ≤ 0

target: CaNbp2; experiment: as above
Method in brief: as §1

Binder | SPOT peptide array binding signal intensity
DGNEEKPLLPTRPNK | 4.5

target: CaRvs167; experiment: as above
Method in brief: as §1

Binder | SPOT peptide array binding signal intensity
DGNEEKPLLPTRPNK | 382

target: CaRvs167-3; experiment: as above
Method in brief: as §1

Binder | SPOT peptide array binding signal intensity
DGNEEKPLLPTRPNK | 22

target: CaSho1; experiment: as above
Method in brief: as §1

Binder | SPOT peptide array binding signal intensity
DGNEEKPLLPTRPNK | 1.5

target: CaSla1-D1-D2; experiment: as above
Method in brief: as §1

Binder | SPOT peptide array binding signal intensity
DGNEEKPLLPTRPNK | ≤ 0

target: CaSla1-D3; experiment: as above
Method in brief: as §1

Binder | SPOT peptide array binding signal intensity
DGNEEKPLLPTRPNK | ≤ 0

target: ScAbp1; experiment: as above
Method in brief: as §1

Binder | SPOT peptide array binding signal intensity
DGNEEKPLLPTRPNK | ≤ 0

target: ScBbc1; experiment: as above
Method in brief: as §1

Binder | SPOT peptide array binding signal intensity
DGNEEKPLLPTRPNK | 306

target: ScBem1-D1; experiment: as above
Method in brief: as §1

Binder | SPOT peptide array binding signal intensity
DGNEEKPLLPTRPNK | 6.5

target: ScBzz1-D1; experiment: as above
Method in brief: as §1

Binder | SPOT peptide array binding signal intensity
DGNEEKPLLPTRPNK | 34.2

target: ScBzz1-D2; experiment: as above
Method in brief: as §1

Binder | SPOT peptide array binding signal intensity
DGNEEKPLLPTRPNK | ≤ 0

target: ScCyk3; experiment: as above
Method in brief: as §1

Binder | SPOT peptide array binding signal intensity
DGNEEKPLLPTRPNK | ≤ 0

target: ScFus1; experiment: as above
Method in brief: as §1

Binder | SPOT peptide array binding signal intensity
DGNEEKPLLPTRPNK | ≤ 0

target: ScHof1; experiment: as above
Method in brief: as §1

Binder | SPOT peptide array binding signal intensity
DGNEEKPLLPTRPNK | 41.6

target: ScHse1; experiment: as above
Method in brief: as §1

Binder | SPOT peptide array binding signal intensity
DGNEEKPLLPTRPNK | 15

target: ScLsb1; experiment: as above
Method in brief: as §1

Binder | SPOT peptide array binding signal intensity
DGNEEKPLLPTRPNK | 209

target: ScLsb2; experiment: as above
Method in brief: as §1

Binder | SPOT peptide array binding signal intensity
DGNEEKPLLPTRPNK | 10

target: ScLsb3; experiment: as above
Method in brief: as §1

Binder | SPOT peptide array binding signal intensity
DGNEEKPLLPTRPNK | 7260

target: ScLsb4; experiment: as above
Method in brief: as §1

Binder | SPOT peptide array binding signal intensity
DGNEEKPLLPTRPNK | 4200

target: ScMyo3; experiment: as above
Method in brief: as §1

Binder | SPOT peptide array binding signal intensity
DGNEEKPLLPTRPNK | 0.5

target: ScMyo5; experiment: as above
Method in brief: as §1

Binder | SPOT peptide array binding signal intensity
DGNEEKPLLPTRPNK | 8.12

target: ScNbp2; experiment: as above
Method in brief: as §1

Binder | SPOT peptide array binding signal intensity
DGNEEKPLLPTRPNK | ≤ 0

target: ScPex13; experiment: as above
Method in brief: as §1

Binder | SPOT peptide array binding signal intensity
DGNEEKPLLPTRPNK | 855

target: ScRvs167; experiment: as above
Method in brief: as §1

Binder | SPOT peptide array binding signal intensity
DGNEEKPLLPTRPNK | 871

target: ScSho1; experiment: as above
Method in brief: as §1

Binder | SPOT peptide array binding signal intensity
DGNEEKPLLPTRPNK | ≤ 0

target: ScSla1-D1-D2; experiment: as above
Method in brief: as §1

Binder | SPOT peptide array binding signal intensity
DGNEEKPLLPTRPNK | ≤ 0

target: ScSla1-D3; experiment: as above
Method in brief: as §1

Binder | SPOT peptide array binding signal intensity
DGNEEKPLLPTRPNK | ≤ 0

target: SpAbp1-D1; experiment: as above
Method in brief: as §1

Binder | SPOT peptide array binding signal intensity
DGNEEKPLLPTRPNK | ≤ 0

target: SpBbc1; experiment: as above
Method in brief: as §1

Binder | SPOT peptide array binding signal intensity
DGNEEKPLLPTRPNK | 0.5

target: SpBzz1-D1; experiment: as above
Method in brief: as §1

Binder | SPOT peptide array binding signal intensity
DGNEEKPLLPTRPNK | ≤ 0

target: SpBzz1-D2; experiment: as above
Method in brief: as §1

Binder | SPOT peptide array binding signal intensity
DGNEEKPLLPTRPNK | ≤ 0

target: SpCyk3; experiment: as above
Method in brief: as §1

Binder | SPOT peptide array binding signal intensity
DGNEEKPLLPTRPNK | ≤ 0

target: SpHof1; experiment: as above
Method in brief: as §1

Binder | SPOT peptide array binding signal intensity
DGNEEKPLLPTRPNK | 0.25

target: SpHof1-2; experiment: as above
Method in brief: as §1

Binder | SPOT peptide array binding signal intensity
DGNEEKPLLPTRPNK | 0.875

target: SpHof1-3; experiment: as above
Method in brief: as §1

Binder | SPOT peptide array binding signal intensity
DGNEEKPLLPTRPNK | 1.88

target: SpHse1; experiment: as above
Method in brief: as §1

Binder | SPOT peptide array binding signal intensity
DGNEEKPLLPTRPNK | ≤ 0

target: SpLsb1; experiment: as above
Method in brief: as §1

Binder | SPOT peptide array binding signal intensity
DGNEEKPLLPTRPNK | 1100

target: SpLsb4; experiment: as above
Method in brief: as §1

Binder | SPOT peptide array binding signal intensity
DGNEEKPLLPTRPNK | 3290

target: SpMyo1; experiment: as above
Method in brief: as §1

Binder | SPOT peptide array binding signal intensity
DGNEEKPLLPTRPNK | ≤ 0

target: SpNbp2; experiment: as above
Method in brief: as §1

Binder | SPOT peptide array binding signal intensity
DGNEEKPLLPTRPNK | ≤ 0

target: SpPex13; experiment: as above
Method in brief: as §1

Binder | SPOT peptide array binding signal intensity
DGNEEKPLLPTRPNK | ≤ 0

target: SpRvs167; experiment: as above
Method in brief: as §1

Binder | SPOT peptide array binding signal intensity
DGNEEKPLLPTRPNK | 467

target: SpSla1-D1-D2; experiment: as above
Method in brief: as §1

Binder | SPOT peptide array binding signal intensity
DGNEEKPLLPTRPNK | ≤ 0

target: SpSla1-D3; experiment: as above
Method in brief: as §1

Binder | SPOT peptide array binding signal intensity
DGNEEKPLLPTRPNK | ≤ 0
